# Columns and labels:
# Settings in all cases: concentration: 1 μM, replicates: in singlicate; n = 1
# [1] = test system: ACVR1
# [2] = test system: ACVR2A
# [3] = test system: ACVR2B
# [4] = test system: ACVRL1
# [5] = test system: T1, ADCK3
# T1 construct: gene CABC1
# [6] = test system: ADCK4
# [7] = test system: AKT1
# [8] = test system: AKT2
# [9] = test system: AKT3
# [10] = test system: ALK
# [11] = test system: T2, AMPK-alpha1
# T2 construct: gene PRKAA1
# [12] = test system: T3, AMPK-alpha2
# T3 construct: gene PRKAA2
# [13] = test system: ANKK1
# [14] = test system: T4, ARK5
# T4 construct: gene NUAK1
# [15] = test system: T5, ASK1
# T5 construct: gene MAP3K5
# [16] = test system: T6, ASK2
# T6 construct: gene MAP3K6
# [17] = test system: AURKA
# [18] = test system: AURKB
# [19] = test system: AURKC
# [20] = test system: AXL
# 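Further: KINOMEscan kinase panel screen.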
SMILES,%Inh [1] [%],%Inh [2] [%],%Inh [3] [%],%Inh [4] [%],%Inh [5] [%],%Inh [6] [%],%Inh [7] [%],%Inh [8] [%],%Inh [9] [%],%Inh [10] [%],%Inh [11] [%],%Inh [12] [%],%Inh [13] [%],%Inh [14] [%],%Inh [15] [%],%Inh [16] [%],%Inh [17] [%],%Inh [18] [%],%Inh [19] [%],%Inh [20] [%]
Fc1ccc(-c2nc[nH]c2-c2ccncc2)cc1 [SB-217360],0,5,50,0,0,18,4,0,0,10,5,0,0,0,0,0,8,33,0,0
Cc1ccc(NC(=O)c2ccc(Cl)cc2)cc1-c1ccc(C(=O)Nc2ccncc2)cc1 [GSK1398467],7,0,10,0,15,0,0,19,0,18,0,21,0,6,0,21,0,1,17,0
CC(=O)c1c(C)c2cnc(Nc3ccn(C)n3)nc2n(C2CCCC2)c1=O,16,0,0,0,0,0,3,23,0,6,20,0,0,0,0,0,4,0,0,0
O=C(Nc1n[nH]c2nc(-c3ccco3)c(Br)cc12)C1CCN(Cc2ccccc2)C1.O=C(O)[C@H](O)[C@@H](O)C(=O)O (stereo not drawn) [SB-742034],0,21,0,28,7,0,0,3,3,5,9,0,11,0,13,17,34,17,7,13
NS(=O)(=O)c1cccc(N/C=C2\C(=O)Nc3ccc(S(=O)(=O)Cc4c(Cl)cccc4Cl)cc32)c1 [GSK398099],0,0,0,0,1,18,0,25,0,8,0,0,0,0,3,0,26,30,0,0
COc1ccc(Nc2nccc(N3CCC(NC(=O)c4cc5ccccc5s4)C3)n2)cc1 (stereo not drawn) [GSK1379738],0,0,0,0,0,37,0,5,0,25,0,3,3,19,12,11,14,0,22,7
Cn1cncc1C(=O)NC1CCN(c2ccnc(Nc3ccc(F)cc3)n2)C1 (stereo not drawn) [GSK1379717],24,24,2,0,2,26,0,0,0,0,0,12,0,9,10,3,0,23,8,0
CNc1cc(-c2ccc3c(N)n[nH]c3c2)nc(N)n1 [GSK2224810],29,43,56,0,13,13,0,0,0,5,0,0,10,0,0,0,4,0,10,0
CS(=O)(=O)CCNCc1nc(-c2ccc3ncnc(Nc4ccc(OCc5ccccc5)c(Cl)c4)c3c2)cs1.Cl [GW582764],0,17,0,0,9,45,0,31,0,35,0,0,0,0,0,0,0,23,0,0
Cc1ccc(NC(=O)Nc2ccc(Cl)c(C(F)(F)F)c2)cc1-c1ccc(C(=O)Nc2ccncc2)cc1 [GSK1398470],1,0,0,0,14,2,0,16,0,0,2,16,15,14,0,0,0,0,8,17
COc1ccc(Nc2nccc(NCCNC(=O)Nc3cc(C)ccc3C)n2)cc1 [GSK1379899],2,2,6,0,0,0,0,0,0,1,0,0,0,0,0,0,0,14,36,4
Cc1cccc2c(-c3ccncn3)c(-c3ccc(F)cc3)nn12 [GW515532],0,19,37,21,40,40,0,8,0,23,3,16,0,0,0,0,0,0,18,10
Nc1nccc(-c2c(-c3ccc(F)cc3)ncn2C2CCN(Cc3ccccc3)CC2)n1 [SB-219980],7,0,0,9,0,55,15,0,0,16,0,3,59,15,0,0,21,22,0,9
Cc1ccccc1-c1cc(-c2c[nH]nc2-c2ccccn2)ccn1 [GW680061],9,0,0,0,1,12,0,3,0,22,1,0,0,0,0,14,0,4,6,0
Cc1ccc(NC(=O)Nc2ccccc2)cc1-c1ccc(C(=O)Nc2ccncc2)cc1 [GSK1398471],0,0,0,0,19,14,1,4,0,21,15,11,0,13,10,4,15,0,0,11
O=C(Nc1n[nH]c2cc(-c3ccsc3)ccc12)C1CC1 [SB-732932],28,26,45,0,0,0,0,21,9,9,7,0,40,0,0,30,13,35,20,43
COc1ccc(CSc2nnc(-c3ccc4ncsc4c3)o2)cc1C(F)(F)F,0,0,0,2,0,0,8,4,0,0,0,13,0,10,0,4,0,13,0,0
Cc1ccc(NC(=O)Nc2ccccc2F)cc1-c1ccc(C(=O)Nc2ccncc2)cc1 [GSK1398477],32,21,14,5,22,25,0,22,0,25,7,23,0,8,12,21,0,0,27,25
CS(=O)(=O)Cc1ccc(Nc2nccc(-c3c(-c4cccc(NC(=O)C5CCCCC5)c4)nn4ncccc34)n2)cc1 [GSK350559],18,0,0,0,24,0,23,4,0,29,2,2,0,0,0,34,9,15,49,18
CNC(=O)c1ccc(C)c(-n2c(C)cc(OCc3ccc(F)cc3F)c(Br)c2=O)c1,0,0,2,0,0,0,0,2,0,0,0,5,0,0,15,0,0,0,0,0
Fc1ccc(-c2nn3cccc(F)c3c2-c2ccncc2)cc1 [GW475620],11,0,47,22,12,9,0,14,29,16,42,19,0,16,8,0,0,45,46,3
